Experiments:
Experiment in all cases: DAPPL (digital affinity profiling via proximity ligation, sequencing); 10 mM Tris-HCl pH 7.5, 50 mM NaCl, 1 mM DTT, 4% glycerol, room temperature, 30 min; GST-TFs on glutathione beads, 16-mer random dsDNA library, 0.1% formaldehyde crosslink after washing; high values mean tight binding
Details in all cases: protein: recombinant; tags: N-terminal GST; dsDNA, one strand shown
ERF = target: T1, ERF (Homo sapiens, UniProt P50548 1-548)
T1 sequence: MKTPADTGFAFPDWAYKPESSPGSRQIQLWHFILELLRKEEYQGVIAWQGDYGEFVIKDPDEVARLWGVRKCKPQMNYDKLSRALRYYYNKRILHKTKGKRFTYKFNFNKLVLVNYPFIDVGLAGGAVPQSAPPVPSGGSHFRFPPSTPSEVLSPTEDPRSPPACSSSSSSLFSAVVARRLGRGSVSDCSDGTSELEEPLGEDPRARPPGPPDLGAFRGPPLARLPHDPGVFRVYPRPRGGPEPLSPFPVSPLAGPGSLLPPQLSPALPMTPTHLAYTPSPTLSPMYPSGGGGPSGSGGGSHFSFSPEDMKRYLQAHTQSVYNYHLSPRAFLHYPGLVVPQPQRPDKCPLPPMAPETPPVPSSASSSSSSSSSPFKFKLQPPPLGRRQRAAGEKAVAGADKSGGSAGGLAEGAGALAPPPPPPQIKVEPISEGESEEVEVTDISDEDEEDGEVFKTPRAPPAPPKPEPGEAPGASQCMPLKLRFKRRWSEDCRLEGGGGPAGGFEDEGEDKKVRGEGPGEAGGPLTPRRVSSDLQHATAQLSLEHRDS
How it was run: (§1)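 After expression in yeast as GST fusions, human transcription factors were bound to glutathione beads, DNA-barcoded and mixed with a tag-only sample. The pools were incubated with 200 nmole of a 16-mer random double-stranded DNA library in Tris/NaCl/DTT/glycerol buffer (30 min, room temperature), washed and crosslinked with 0.1% formaldehyde. Proximity ligation with BsaI/T4 ligase ran for 1 h at 37 °C, before PCR amplification and sequencing on an Illumina NextSeq500. Binding signal is a hexamer's read frequency for a factor divided by its frequency for the tag-only sample.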

ETV3L = target: T2, ETV3L (Homo sapiens, UniProt Q6ZN32 1-361)
T2 sequence: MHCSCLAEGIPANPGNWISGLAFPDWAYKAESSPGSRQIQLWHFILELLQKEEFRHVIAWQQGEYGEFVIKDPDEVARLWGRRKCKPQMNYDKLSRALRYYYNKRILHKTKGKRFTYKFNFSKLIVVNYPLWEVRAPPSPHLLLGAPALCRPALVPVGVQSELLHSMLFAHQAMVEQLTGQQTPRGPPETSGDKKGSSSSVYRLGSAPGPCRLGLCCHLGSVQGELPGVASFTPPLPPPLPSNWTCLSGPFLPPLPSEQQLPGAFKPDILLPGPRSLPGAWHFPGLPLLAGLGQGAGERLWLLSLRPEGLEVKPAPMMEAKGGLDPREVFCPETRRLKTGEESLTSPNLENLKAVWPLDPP
How it was run: as §1

ETS2 = target: T3, ETS2 (Homo sapiens, UniProt P15036 1-469)
T3 sequence: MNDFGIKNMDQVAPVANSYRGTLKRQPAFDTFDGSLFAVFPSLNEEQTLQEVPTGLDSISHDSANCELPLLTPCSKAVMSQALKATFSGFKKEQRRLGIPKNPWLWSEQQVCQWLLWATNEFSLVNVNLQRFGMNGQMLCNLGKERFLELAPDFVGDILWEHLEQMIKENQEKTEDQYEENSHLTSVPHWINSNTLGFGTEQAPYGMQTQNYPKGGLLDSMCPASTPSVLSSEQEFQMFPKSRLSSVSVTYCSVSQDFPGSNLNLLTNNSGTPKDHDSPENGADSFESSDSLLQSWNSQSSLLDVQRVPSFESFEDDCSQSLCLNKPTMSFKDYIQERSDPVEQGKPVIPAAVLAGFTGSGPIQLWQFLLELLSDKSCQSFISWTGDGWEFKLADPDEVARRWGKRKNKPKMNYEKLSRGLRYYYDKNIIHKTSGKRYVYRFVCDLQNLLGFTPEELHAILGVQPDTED
How it was run: as §1

SPDEF = target: T4, SPDEF (Homo sapiens, UniProt O95238 1-335)
T4 sequence: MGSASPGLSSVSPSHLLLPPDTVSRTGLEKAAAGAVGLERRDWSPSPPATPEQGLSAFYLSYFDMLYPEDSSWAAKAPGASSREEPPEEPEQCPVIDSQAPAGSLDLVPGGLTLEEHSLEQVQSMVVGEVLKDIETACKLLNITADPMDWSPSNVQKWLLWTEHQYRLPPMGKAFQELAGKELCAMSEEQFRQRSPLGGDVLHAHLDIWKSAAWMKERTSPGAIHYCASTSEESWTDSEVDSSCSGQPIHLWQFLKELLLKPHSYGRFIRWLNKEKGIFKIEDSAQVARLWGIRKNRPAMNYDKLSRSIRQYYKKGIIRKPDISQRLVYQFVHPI
How it was run: as §1

ETV7 = target: T5, ETV7 (Homo sapiens, UniProt Q9Y603 1-341)
T5 sequence: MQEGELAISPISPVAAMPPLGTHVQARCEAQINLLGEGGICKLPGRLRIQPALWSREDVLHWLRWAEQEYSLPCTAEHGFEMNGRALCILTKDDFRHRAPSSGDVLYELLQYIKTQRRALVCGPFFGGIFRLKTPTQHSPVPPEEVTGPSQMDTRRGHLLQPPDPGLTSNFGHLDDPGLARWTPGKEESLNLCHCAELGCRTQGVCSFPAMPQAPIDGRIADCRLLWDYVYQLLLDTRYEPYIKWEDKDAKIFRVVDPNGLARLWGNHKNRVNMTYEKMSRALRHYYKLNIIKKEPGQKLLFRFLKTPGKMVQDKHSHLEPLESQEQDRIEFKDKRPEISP
How it was run: as §1

ELF5 = target: T6, ELF5 (Homo sapiens, UniProt Q9UKW6-2 1-255)
T6 sequence: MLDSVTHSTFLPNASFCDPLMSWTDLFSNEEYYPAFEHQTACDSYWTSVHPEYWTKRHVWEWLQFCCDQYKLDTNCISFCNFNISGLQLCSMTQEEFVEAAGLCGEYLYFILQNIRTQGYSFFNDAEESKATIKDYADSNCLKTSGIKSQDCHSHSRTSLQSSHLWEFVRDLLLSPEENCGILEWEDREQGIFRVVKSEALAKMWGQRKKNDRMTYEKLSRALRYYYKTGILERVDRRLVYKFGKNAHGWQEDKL
How it was run: as §1

ETV3 = target: T7, ETV3 (Homo sapiens, UniProt P41162-2 1-143)
T7 sequence: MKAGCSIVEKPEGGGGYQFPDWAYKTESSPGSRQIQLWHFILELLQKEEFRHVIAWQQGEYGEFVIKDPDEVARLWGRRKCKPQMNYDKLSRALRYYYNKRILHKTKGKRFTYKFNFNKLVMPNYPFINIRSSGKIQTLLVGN
How it was run: as §1

ETV6 = ETV6 (Homo sapiens, UniProt P41212 1-452)
How it was run: as §1

Sequence of ETV6 (P41212 whole entry): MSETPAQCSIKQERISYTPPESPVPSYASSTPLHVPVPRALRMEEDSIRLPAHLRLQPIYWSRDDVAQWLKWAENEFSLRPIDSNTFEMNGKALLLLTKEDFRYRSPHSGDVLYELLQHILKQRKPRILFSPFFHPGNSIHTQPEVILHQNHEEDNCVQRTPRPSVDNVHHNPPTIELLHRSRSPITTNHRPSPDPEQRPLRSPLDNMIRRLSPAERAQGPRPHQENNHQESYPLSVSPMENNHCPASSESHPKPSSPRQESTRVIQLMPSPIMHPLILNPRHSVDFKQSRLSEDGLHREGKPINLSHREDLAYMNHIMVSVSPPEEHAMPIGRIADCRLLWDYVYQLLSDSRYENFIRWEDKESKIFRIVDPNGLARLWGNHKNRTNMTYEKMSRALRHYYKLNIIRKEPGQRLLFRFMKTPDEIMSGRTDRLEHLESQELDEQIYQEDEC

Sequence | binding signal (ERF) | binding signal (ETV3L) | binding signal (ETS2) | binding signal (SPDEF) | binding signal (ETV7) | binding signal (ELF5) | binding signal (ETV3) | binding signal (ETV6)
GTCCTA | 1.32 fold enrichment (6-mer frequency, TF over GST control) | 1.12 fold enrichment (6-mer frequency, TF over GST control) | 1.11 fold enrichment (6-mer frequency, TF over GST control) | 1.29 fold enrichment (6-mer frequency, TF over GST control) | 1.29 fold enrichment (6-mer frequency, TF over GST control) | 1.14 fold enrichment (6-mer frequency, TF over GST control) | 1.25 fold enrichment (6-mer frequency, TF over GST control) | 1.13 fold enrichment (6-mer frequency, TF over GST control)
ATAATA | 1.32 fold enrichment (6-mer frequency, TF over GST control) | 1.14 fold enrichment (6-mer frequency, TF over GST control) | 1.2 fold enrichment (6-mer frequency, TF over GST control) | 1.15 fold enrichment (6-mer frequency, TF over GST control) | 1.14 fold enrichment (6-mer frequency, TF over GST control) | 1.17 fold enrichment (6-mer frequency, TF over GST control) | 1.2 fold enrichment (6-mer frequency, TF over GST control) | 1.2 fold enrichment (6-mer frequency, TF over GST control)
TTTTCC | 1.65 fold enrichment (6-mer frequency, TF over GST control) | 1.71 fold enrichment (6-mer frequency, TF over GST control) | 1.69 fold enrichment (6-mer frequency, TF over GST control) | 1.67 fold enrichment (6-mer frequency, TF over GST control) | 1.78 fold enrichment (6-mer frequency, TF over GST control) | 2.37 fold enrichment (6-mer frequency, TF over GST control) | 1.82 fold enrichment (6-mer frequency, TF over GST control) | 2.08 fold enrichment (6-mer frequency, TF over GST control)
CCTAAG | 1.11 fold enrichment (6-mer frequency, TF over GST control) | 1.12 fold enrichment (6-mer frequency, TF over GST control) | 1.09 fold enrichment (6-mer frequency, TF over GST control) | 1.08 fold enrichment (6-mer frequency, TF over GST control) | 1.09 fold enrichment (6-mer frequency, TF over GST control) | 1.11 fold enrichment (6-mer frequency, TF over GST control) | 1.06 fold enrichment (6-mer frequency, TF over GST control) | 1.11 fold enrichment (6-mer frequency, TF over GST control)
CCGTTT | 1.33 fold enrichment (6-mer frequency, TF over GST control) | 1.45 fold enrichment (6-mer frequency, TF over GST control) | 1.4 fold enrichment (6-mer frequency, TF over GST control) | 1.57 fold enrichment (6-mer frequency, TF over GST control) | 1.49 fold enrichment (6-mer frequency, TF over GST control) | 1.51 fold enrichment (6-mer frequency, TF over GST control) | 1.52 fold enrichment (6-mer frequency, TF over GST control) | 1.53 fold enrichment (6-mer frequency, TF over GST control)
TCTACC | 1.73 fold enrichment (6-mer frequency, TF over GST control) | 1.78 fold enrichment (6-mer frequency, TF over GST control) | 1.6 fold enrichment (6-mer frequency, TF over GST control) | 1.6 fold enrichment (6-mer frequency, TF over GST control) | 1.44 fold enrichment (6-mer frequency, TF over GST control) | 1.61 fold enrichment (6-mer frequency, TF over GST control) | 1.52 fold enrichment (6-mer frequency, TF over GST control) | 1.54 fold enrichment (6-mer frequency, TF over GST control)
TTTCAT | 1.25 fold enrichment (6-mer frequency, TF over GST control) | 1.15 fold enrichment (6-mer frequency, TF over GST control) | 1.17 fold enrichment (6-mer frequency, TF over GST control) | 1.2 fold enrichment (6-mer frequency, TF over GST control) | 1.2 fold enrichment (6-mer frequency, TF over GST control) | 1.23 fold enrichment (6-mer frequency, TF over GST control) | 1.22 fold enrichment (6-mer frequency, TF over GST control) | 1.13 fold enrichment (6-mer frequency, TF over GST control)
TTCTCA | 1.21 fold enrichment (6-mer frequency, TF over GST control) | 1.23 fold enrichment (6-mer frequency, TF over GST control) | 1.21 fold enrichment (6-mer frequency, TF over GST control) | 1.17 fold enrichment (6-mer frequency, TF over GST control) | 1.26 fold enrichment (6-mer frequency, TF over GST control) | 1.23 fold enrichment (6-mer frequency, TF over GST control) | 1.34 fold enrichment (6-mer frequency, TF over GST control) | 1.26 fold enrichment (6-mer frequency, TF over GST control)
CTGTTA | 1.28 fold enrichment (6-mer frequency, TF over GST control) | 1.23 fold enrichment (6-mer frequency, TF over GST control) | 1.26 fold enrichment (6-mer frequency, TF over GST control) | 1.32 fold enrichment (6-mer frequency, TF over GST control) | 1.12 fold enrichment (6-mer frequency, TF over GST control) | 1.37 fold enrichment (6-mer frequency, TF over GST control) | 1.31 fold enrichment (6-mer frequency, TF over GST control) | 1.26 fold enrichment (6-mer frequency, TF over GST control)
AATCTA | 1.25 fold enrichment (6-mer frequency, TF over GST control) | 1.08 fold enrichment (6-mer frequency, TF over GST control) | 1.16 fold enrichment (6-mer frequency, TF over GST control) | 1.02 fold enrichment (6-mer frequency, TF over GST control) | 1.13 fold enrichment (6-mer frequency, TF over GST control) | 1.1 fold enrichment (6-mer frequency, TF over GST control) | 1.05 fold enrichment (6-mer frequency, TF over GST control) | 1.09 fold enrichment (6-mer frequency, TF over GST control)
TAACGC | 1.06 fold enrichment (6-mer frequency, TF over GST control) | 1.18 fold enrichment (6-mer frequency, TF over GST control) | 1.15 fold enrichment (6-mer frequency, TF over GST control) | 1.15 fold enrichment (6-mer frequency, TF over GST control) | 1.01 fold enrichment (6-mer frequency, TF over GST control) | 1.13 fold enrichment (6-mer frequency, TF over GST control) | 1.2 fold enrichment (6-mer frequency, TF over GST control) | 1.17 fold enrichment (6-mer frequency, TF over GST control)
TCTCAC | 1.44 fold enrichment (6-mer frequency, TF over GST control) | 1.33 fold enrichment (6-mer frequency, TF over GST control) | 1.35 fold enrichment (6-mer frequency, TF over GST control) | 1.23 fold enrichment (6-mer frequency, TF over GST control) | 1.24 fold enrichment (6-mer frequency, TF over GST control) | 1.37 fold enrichment (6-mer frequency, TF over GST control) | 1.34 fold enrichment (6-mer frequency, TF over GST control) | 1.32 fold enrichment (6-mer frequency, TF over GST control)
TCTGAA | 1.27 fold enrichment (6-mer frequency, TF over GST control) | 1.15 fold enrichment (6-mer frequency, TF over GST control) | 1.27 fold enrichment (6-mer frequency, TF over GST control) | 1.23 fold enrichment (6-mer frequency, TF over GST control) | 1.07 fold enrichment (6-mer frequency, TF over GST control) | 1.07 fold enrichment (6-mer frequency, TF over GST control) | 1.09 fold enrichment (6-mer frequency, TF over GST control) | 1.16 fold enrichment (6-mer frequency, TF over GST control)
TTCTTA | 1.21 fold enrichment (6-mer frequency, TF over GST control) | 1.4 fold enrichment (6-mer frequency, TF over GST control) | 1.24 fold enrichment (6-mer frequency, TF over GST control) | 1.4 fold enrichment (6-mer frequency, TF over GST control) | 1.38 fold enrichment (6-mer frequency, TF over GST control) | 1.35 fold enrichment (6-mer frequency, TF over GST control) | 1.34 fold enrichment (6-mer frequency, TF over GST control) | 1.4 fold enrichment (6-mer frequency, TF over GST control)
CTACGC | 1.72 fold enrichment (6-mer frequency, TF over GST control) | 1.5 fold enrichment (6-mer frequency, TF over GST control) | 1.59 fold enrichment (6-mer frequency, TF over GST control) | 1.56 fold enrichment (6-mer frequency, TF over GST control) | 1.42 fold enrichment (6-mer frequency, TF over GST control) | 1.49 fold enrichment (6-mer frequency, TF over GST control) | 1.59 fold enrichment (6-mer frequency, TF over GST control) | 1.64 fold enrichment (6-mer frequency, TF over GST control)

Source: paper PMC7862700, “An all-to-all approach to the identification of sequence-specific readers for epigenetic DNA modifications on cytosine”
